ERa SRC1 pot: ER-alpha (human) coactivator binding potentiation | TR-FRET ERalpha-LBD/SRC-Cy5 coactivator binding, 2 h; 100 = basal binding, no effect | coactivator binding (% of control), % at 25.6 µM | actives 1.3% (n = 86,000) | AID 639; in the data active = activity above about 200%;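 also: binding measured in presence of low estradiol as agonist stimulus; 0% = peptide alone without receptor and 100% = receptor with peptide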
Target sequence (P03372 whole entry, looked up, the tested form may be a part): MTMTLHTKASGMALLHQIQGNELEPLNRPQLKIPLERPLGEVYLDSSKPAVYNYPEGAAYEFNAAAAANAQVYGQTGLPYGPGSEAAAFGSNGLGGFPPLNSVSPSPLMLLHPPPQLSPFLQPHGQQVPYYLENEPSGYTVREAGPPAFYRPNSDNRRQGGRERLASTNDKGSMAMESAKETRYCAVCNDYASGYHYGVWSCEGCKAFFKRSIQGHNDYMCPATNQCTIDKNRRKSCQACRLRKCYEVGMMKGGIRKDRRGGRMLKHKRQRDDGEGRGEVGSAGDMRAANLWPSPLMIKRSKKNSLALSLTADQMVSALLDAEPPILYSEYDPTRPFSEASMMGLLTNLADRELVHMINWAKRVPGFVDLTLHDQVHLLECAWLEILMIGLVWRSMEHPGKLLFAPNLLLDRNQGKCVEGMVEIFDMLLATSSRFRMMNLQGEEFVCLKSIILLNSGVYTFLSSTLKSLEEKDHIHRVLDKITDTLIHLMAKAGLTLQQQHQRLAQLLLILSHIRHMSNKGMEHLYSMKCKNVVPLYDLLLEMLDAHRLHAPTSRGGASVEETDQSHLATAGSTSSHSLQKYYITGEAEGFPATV
ERa SRC1 inh: ER-alpha (human) coactivator binding inhibition | P03372 | TR-FRET ER-alpha LBD / SRC-1 peptide, estradiol-bound | inhibition, % at 25.6 µM | actives 1.7% (n = 86,000) | AID 629; in the data active = inhibition above about 50%;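 also: 0% = receptor plus peptide control and 100% = peptide only without receptor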
Calb biofilm kill: kills Candida albicans biofilms; C. albicans biofilm + clotrimazole, Alamar Blue; inhibition, % at 6 µM; actives 0.14% (n = 85,000);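 active = inhibition above 20%; inactive = inhibition below 20%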;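 also: preformed 24 hr biofilms exposed to compound for 48 hr; 0% = biofilm without compound and 100% = blank killed by clotrimazole plus chlorhexidine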
ERb SRC1 inh: blocks coactivator binding to human estrogen receptor beta; TR-FRET ER-beta LBD / SRC1-Cy5 peptide binding; receptor agonist-loaded with 1 µM estradiol; Q92731; inhibition, % at 25.6 µM; AID 633; actives 1.3% (n = 86,000);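 active = compounds whose percent inhibition of the receptor-coactivator binding signal exceeds about 50% in the single-dose screen, limit read from the data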;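 also: 0% = receptor plus peptide wells without compound and 100% = peptide-only wells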
Smad3 inh: blocks human Smad3 binding to FoxH1 peptide | P84022 | TR-FRET Smad3/Dy647-FoxH1 peptide binding, europium anti-His | inhibition, % at 25 µM | actives 0.29% (n = 88,000) | AID 630;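 active = compounds that reduce the energy-transfer binding signal between the protein and its labelled peptide by more than half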;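 also: 0% = Smad3 plus labelled peptide maximal FRET and 100% = peptide-only background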
Numbers without * were called inactive; x = no result given; [ ] = dose if it differs, or a comment. Shown are actives, neighbours in structure and some others; about 3.8% of the full set was active somewhere.

SMILES	ERa SRC1 pot	ERa SRC1 inh	Calb biofilm kill	ERb SRC1 inh	Smad3 inh
CCS(=O)(=O)N1Cc2ccccc2CC1C(=O)N1CCN(c2cccc(C)c2C)CC1 (centres undefined)	61	80*[fluorescence artefact?]	1	51*	-12
CCCCOCCCn1c(-c2ccco2)nc2nc3ccccc3nc21	86	14	-4	18	2
CCOC(=O)N1c2ccccc2C=CC1OCC (centres undefined)	619*	-3	5	-3	-1
O=[N+]([O-])c1ccc([C@@H](Nc2ccccc2)c2ccc3cccnc3c2O)cc1	x	x	x	x	15
CCc1cccc(OCCCN2C(=O)NC(C)(C)C2=O)c1	108	-6	82*	-1	0
O=C(Cn1nc(-c2ccccc2)c2ccccc2c1=O)Nc1ccc2c(c1)nc1n2CCOC1	209*[fluorescence artefact?]	22	-1	47	-10
O=C1c2ccccc2C(=O)c2c(NC3CCCCC3)ccc(Nc3ccc(S(=O)(=O)O)cc3)c21	x	x	x	x	-1
N#CC(c1nc2ccccc2nc1N1CCCCC1)S(=O)(=O)c1ccc(Cl)cc1 (centres undefined)	231*[fluorescence artefact?]	18	2	43	2
CCn1c(SCC(=O)N2CCOCC2)nc2sc3c(c2c1=O)CCCC3	109	8	1	0	3
CN(C)c1ccc(NC(=O)CCCc2ccccc2)cc1	116	-69	-2	-10	3
CS[C@@]12C(=O)C[C@@]3(C)[C@@H](CC[C@@]3(O)C(=O)CO)[C@H]1CCC1=CC(=O)CC[C@]12C	x	x	x	x	-11
COCCNC(=O)c1cc2oc3ccccc3c2n1C	113	-10	4	-8	1
CCC(C)NC(=O)CSc1nc2ccsc2c(=O)n1-c1ccc(OC)cc1 (centres undefined)	98	-1	6	8	-1
O=C(O)CC(CC(=O)Nc1nncs1)c1ccccc1 (centres undefined)	137	-5	5	-9	4
Cc1ccc(-c2ccc(CCC(=O)O)n2CC(=O)O)cc1	81	2	1	14	1
OC[C@@H]1CCC[C@H](n2cnc3c(=S)nc[nH]c32)O1	x	x	x	x	55*
COc1ccc(-c2cc(-c3cccs3)c(C#N)c(SCC(=O)NCc3ccco3)n2)cc1	177	54*	2	39	-9
O=C(O)c1cc(-c2ccco2)nc2ccccc12	38	74*	2	82*[fluorescence artefact?]	10
CCCOc1ccc(-c2nnc(-c3cccs3)o2)cc1	215*[fluorescence artefact?]	15	7	17	-76
Cc1cc(-c2ccccc2)nc2cc(C(=O)N(Cc3ccccc3)Cc3ccccc3)nn12	204*	-11	9	-6	11
C=CCn1c(SCCC(=O)O)nnc1-c1cccs1	108	-3	4	-1	1
O=C(Cn1c(=O)oc2cc(S(=O)(=O)N3CCCC3)ccc21)Nc1cccc(C(F)(F)F)c1	234*[fluorescence artefact?]	60*[fluorescence artefact?]	11	-5	2
Cc1cc(C(=O)CN2C(=O)NC(Cc3c[nH]c4ccccc34)C2=O)c(C)n1C (centres undefined)	96	-8	x	94*[fluorescence artefact?]	-2
COC(=O)CSc1nc2cc3c(cc2cc1C#N)OCO3	284*[fluorescence artefact?]	30	x	16	35
O=C(Cn1c(=O)n(Cc2ccco2)c(=O)c2c3c(sc21)CCCCC3)Nc1ccccc1	56	73*	2	80*	4
SMILES	ERa SRC1 pot	ERa SRC1 inh	Calb biofilm kill	ERb SRC1 inh	Smad3 inh
CO[C@@H]1/C=C\O[C@]2(C)Oc3c(C)c(O)c4c(O)c(c(CN(C)C)c(O)c4c3C2=O)NC(=O)C(C)=C/C=C\[C@@H](C)[C@@H](O)[C@H](C)[C@@H](O)[C@H](C)[C@H](OC(C)=O)[C@@H]1C	x	x	x	x	5
O=C(CSc1nnc(SCC(=O)c2ccco2)s1)c1ccco1	67	60*	9	53*	-1
Cc1ncc(COP(=O)(O)O)c(C)c1O	x	x	x	x	15
CC(=O)N1CCN(c2ccc(Nc3ncnc4c3oc3ccccc34)cc2)CC1	34	56*[fluorescence artefact?]	12	61*[fluorescence artefact?]	9
CCCCSCc1nc2nc(Cl)c(Cl)nc2[nH]1	x	x	x	x	2
CCC1(CC)NC(=O)N(CC(=O)Nc2sc3c(c2C(N)=O)CCC3)C1=O	28	84*	7	74*[fluorescence artefact?]	10
Cc1nc(N)c(C#N)c(-c2ccccc2)c1C	115	-1	4	2	3
N/C(CC/C(N)=N\O)=N\O	x	x	x	x	-12
O=C(Nc1nnc(-c2ccco2)s1)C1CCN(S(=O)(=O)c2ccc(Cl)cc2)CC1	410*[fluorescence artefact?]	11	6	8	0
Cc1ccc(S(=O)(=O)Nc2ccccc2C(=O)c2ccc(C)c(C)c2)cc1	x	x	x	x	17
CN1CCN(c2ccc3nc(-c4ccc5nc(-c6ccc(O)cc6)[nH]c5c4)[nH]c3c2)CC1	x	x	x	x	11
O=C(CSc1n[nH]c(-c2ccco2)n1)Nc1sc2c(c1C(=O)Nc1ccccc1)CCCC2	78	51*	4	35	14
Cc1cc2oc(=O)cc(COC(=O)c3cccc(N(C)C)c3)c2cc1C	98	2	4	1	-3
Cc1nnc(Sc2nc(Sc3nnc(C)s3)nc(N3CCN(C)CC3)n2)s1	111	-14	5	60*[fluorescence artefact?]	3
CN[C@@H]1NC(=O)c2ccccc2N1Cc1ccc(F)cc1	x	x	x	x	0
COc1c(Cl)cc(-c2noc(C)c2C(=O)NCCc2ccc(C)cc2)cc1Cl	116	-5	5	-8	-6
O=C1N=C(c2ccccc2)S/C1=C\c1cccs1	112	57*[fluorescence artefact?]	0	23	1
O=C(CSc1ncnc2c1oc1ccccc12)Nc1nc2ccccc2s1	75	42	0	18	7
O=C(NCCCN1CCCCCC1)C1CC(=O)N(CCc2ccccc2)C1 (centres undefined)	966*[fluorescence artefact?]	3	4	22	60*
N#CCSc1ncnc2sc3c(c12)CCC3	75	42	9	44	-4
COc1ccc(NS(=O)(=O)c2ccc(N)c(C(=O)O)c2)cc1	69	57*[fluorescence artefact?]	8	19	41
COc1ccc2[nH]c3nc(SC(C)C)nnc3c2c1	96	20	0	18	-3
Cc1nnc(NC(=O)CSc2nnc3scc(-c4ccc(C)c(C)c4)n23)s1	259*	-23	3	-15	0
COc1ccc(OC)c(NC(=O)c2cc(-c3ccc(C)cc3O)n[nH]2)c1	120	70*	7	40	-7
CCOc1ccc(-c2nnn(CC(=O)c3ccc4c(c3)OCCO4)n2)cc1OCC	385*[fluorescence artefact?]	13	0	26	-2
SMILES	ERa SRC1 pot	ERa SRC1 inh	Calb biofilm kill	ERb SRC1 inh	Smad3 inh
Cn1cnc([N+](=O)[O-])c1[Se]c1nc(N)nc2c1ncn2[C@H]1O[C@@H](CO)[C@H](O)[C@H]1O	x	x	x	x	75*
Cc1c(C(=O)NCC(C)C)sc2nc(-c3ccc(F)cc3)cn12	109	4	10	3	-3
CCCOc1ccc(Cc2nn3c(=O)/c(=C/c4ccco4)sc3nc2=O)cc1	92	38	5	16	12
FC(F)(F)c1cc(-c2ccccc2)nc(N2CCOCC2)n1	89	-8	9	-9	3
CC(C)(CCc1nc2ccccc2[nH]1)C(=O)O	x	x	x	x	-6
S=c1[nH]nc(-c2cc(-c3ccco3)[nH]n2)n1-c1ccccc1Cl	43	33	1	50*	1
CCSc1nnc(Cc2cc(=O)[nH]c(=O)[nH]2)n1-c1cc(C)ccc1C	131	2	7	70*	4
N#CCCn1c(SCC(=O)c2c[nH]c3ccccc23)nc2ccccc21	117	13	10	-4	11
CC(=O)Nc1nc2ncc(C=O)nc2c(=O)[nH]1	x	x	x	x	-10
C=CCn1c(Cc2csc(N)n2)nnc1SCC(=O)Nc1ccccc1C(F)(F)F	101	5	3	0	24

Screening data deposited in PubChem BioAssay by several laboratories.
